In PubChem BioAssay (NCATS):
Several values for one entry are separate records, joined by “and”; a condition that tells them apart may be missing. Equal entries are not always repeated. Inconclusive results are not listed. A call without a number means that no potency is given here. Some compounds were tested as several samples or in several runs, with calls that do not always agree. Activity calls are given as the source filed them. The call rests on the fitted dose curve; in most records, active means well fitted curve in the direction sought with a large enough effect; inconclusive means small, poorly fitted or top-dose-only effect, or another doubt; inactive means no such curve, though single readings can be large; an effect the other way counts as inactive or inconclusive.

How the values were obtained:
[1] = tested on: MKL-2; assay: qHTS assay to identify novel small-molecules to repurpose for Merkel cell carcinoma treatment (AID 1296009); conditions: MCC and control cell lines, CellTiter-Glo viability, 72 h; series mostly up to 46 µM; further: nearly all actives have a fitted effect of over 60% in size
Outline: (§1)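 Viability readout: ATP luminescence (CellTiter-Glo) after 72 hr drug exposure at 37 degree celsius. Dose-response format was 8 points for NPC and 11 points for MIPE; data normalized to in-plate controls.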

[2] = tested on: NIH3T3; assay: as above; conditions: MCC and control cell lines, CellTiter-Glo viability, 72 h; at 44.8 µM (top of the series) unless noted
Outline: as §1

[3] = tested on: UISO; assay: as above; conditions: MCC and control cell lines, CellTiter-Glo viability, 72 h; series mostly up to 46 µM
Outline: as §1

[4] = tested on: WaGa; assay: as above; conditions: MCC and control cell lines, CellTiter-Glo viability, 72 h; series mostly up to 46 µM
Outline: as §1

[5] = tested on: C33A; assay: Primary qHTS to identify gynecologic anti-cancer compounds using libraries of approved drugs and bioactive compounds (AID 1345084); conditions: Gynecologic cancer cell panel viability, ATPlite luminescence, 48 h; series mostly up to 57.5 µM; further: nearly all actives have a fitted effect of over 55% in size
Outline: (§2)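 48 h compound exposure at 37 C, 5% CO2; five-point qHTS. ATPlite luminescence readout of cell ATP.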

[6] = tested on: CAOV3; assay: as above; conditions: Gynecologic cancer cell panel viability, ATPlite luminescence, 48 h; series mostly up to 57.5 µM
Outline: as §2

[7] = tested on: CASKI; assay: as above; conditions: Gynecologic cancer cell panel viability, ATPlite luminescence, 48 h; series mostly up to 57.5 µM
Outline: as §2

[8] = tested on: Es-2; assay: as above; conditions: Gynecologic cancer cell panel viability, ATPlite luminescence, 48 h; series mostly up to 57.5 µM
Outline: as §2

[9] = tested on: HeLa; assay: as above; conditions: Gynecologic cancer cell panel viability, ATPlite luminescence, 48 h; series mostly up to 57.5 µM
Outline: as §2

[10] = tested on: Hek293T; assay: as above; conditions: Gynecologic cancer cell panel viability, ATPlite luminescence, 48 h, control line for the selectivity index; series mostly up to 57.5 µM
Outline: as §2
Potency means the concentration at half of the fitted maximal effect.

Row | SMILES | Potency [1] | outcome [2] | Potency [3] | Potency [4] | Potency [5] | Potency [6] | Potency [7] | Potency [8] | Potency [9] | Potency [10]
1 | NCCCC(O)(P(=O)(O)O)P(=O)(O)O | inactive | inactive | inactive | inactive | inactive | inactive | inactive | inactive | inactive | inactive
2 | COc1ccc(C(=O)CC(=O)c2ccc(C(C)(C)C)cc2)cc1 | 0.935 µM (active) | – | inactive and 11.8 µM (active) | inactive | inactive | inactive | inactive | inactive | inactive | inactive
3 | O=C(O)c1cccnc1 | inactive | – | inactive | inactive | inactive | inactive | inactive | inactive | inactive | inactive
4 | Cc1oc(=O)oc1CN1CCN(c2cc3c(cc2F)c(=O)c(C(=O)O)c2n3C(C)S2)CC1 (stereo not given) | inactive | inactive | inactive | inactive | inactive | inactive | inactive | inactive | inactive | inactive
5 | O=C(O)C1CCCN(CCC=C(c2ccccc2)c2ccccc2)C1 (stereo not given) | inactive | – | inactive | inactive | – | – | – | – | – | –
6 | Cc1ccnc2c1NC(=O)c1cccnc1N2C1CC1 | inactive | – | inactive | inactive | inactive | inactive | inactive | inactive | inactive | inactive
7 | COc1cc2nc(N3CCCN(C)CC3)nc(NC3CCN(Cc4ccccc4)CC3)c2cc1OC | 1.32 µM (active) | – | 14.8 µM (active) | – | – | – | – | – | – | –
8 | COc1cc(NS(=O)(=O)c2ccc(N)cc2)nc(OC)n1 | inactive | – | inactive | inactive | inactive | inactive | inactive | inactive | inactive | inactive
9 | COc1nc(N)nc2c1ncn2[C@@H]1O[C@H](CO)[C@@H](O)[C@@H]1O | inactive | – | inactive | inactive and 18.7 µM (active) | inactive | inactive | inactive | inactive | inactive | inactive
10 | CCCc1cc(C(N)=S)ccn1 | inactive | – | inactive | inactive | inactive | inactive | inactive | inactive | inactive | inactive
11 | COC(c1ccccc1)(c1ccccc1)[C@H](Oc1nc(C)cc(C)n1)C(=O)O | inactive | inactive | inactive | inactive | inactive | inactive | inactive | inactive | inactive | inactive
12 | CCN1CCCC1CNC(=O)c1cc(S(N)(=O)=O)ccc1OC (stereo not given) | inactive | – | inactive | inactive | – | – | – | – | – | –
13 | COc1c(N2CCNC(C)C2)c(F)cc2c(=O)c(C(=O)O)cn(C3CC3)c12 (stereo not given) | inactive | inactive | inactive | inactive | inactive | inactive | inactive | inactive | inactive | inactive
14 | Cn1nnc2c(C(N)=O)ncn2c1=O | inactive | inactive | inactive | inactive | inactive | inactive | inactive | inactive | – | inactive
15 | Cn1c(=O)c2c(ncn2CC(O)CO)n(C)c1=O (stereo not given) | inactive | – | inactive | inactive | inactive | inactive | inactive | inactive | inactive | inactive
16 | OCc1ccc(-c2nn(Cc3ccccc3)c3ccccc23)o1 | 18.7 µM (active) | – | 11.8 µM (active) | – | – | – | – | – | – | –
17 | CC(C(=O)O)c1ccc2c(c1)CC(=O)c1ccccc1S2 (stereo not given) | inactive | inactive | inactive | inactive | inactive | inactive | inactive | inactive | inactive | inactive
18 | NC(=O)c1ccc2[nH]ccc2c1 | inactive | – | inactive | inactive | – | – | – | – | – | –
19 | NS(=O)(=O)c1cc2c(cc1Cl)NC(C(Cl)Cl)NS2(=O)=O (stereo not given) | inactive | – | inactive | inactive | inactive | inactive | inactive | inactive | inactive | inactive
20 | CCN(C)C(=O)Oc1cccc([C@H](C)N(C)C)c1 | inactive | – | inactive | inactive | inactive | inactive | inactive | inactive | inactive | inactive
21 | O=NN(CCCl)C(=O)NC1CCCCC1 | inactive | inactive | inactive | inactive | inactive | inactive | inactive | inactive | inactive | inactive
22 | CC(N)C12CC3CC(CC(C3)C1)C2 (stereo not given) | inactive | inactive | inactive | inactive | inactive | inactive | inactive | inactive | inactive | inactive
23 | CC(C)NCC(O)c1ccc(NS(C)(=O)=O)cc1 (stereo not given) | inactive | – | inactive | inactive | – | – | – | – | – | –
24 | Cc1cc(NS(=O)(=O)c2ccc(N)cc2)no1 | inactive | inactive | inactive | inactive | – | inactive | inactive | inactive | inactive | inactive
25 | O=C(NCC1CN(c2ccc(N3CCOCC3=O)cc2)C(=O)O1)c1ccc(Cl)s1 (stereo not given) | inactive | inactive | inactive | inactive | inactive | inactive | inactive | inactive | inactive | inactive

Row | SMILES | Potency [1] | outcome [2] | Potency [3] | Potency [4] | Potency [5] | Potency [6] | Potency [7] | Potency [8] | Potency [9] | Potency [10]
26 | CN(C)c1ccc(C(=C2C=CC(=[N+](C)C)C=C2)c2ccc(N(C)C)cc2)cc1 | 94.4 nM (active) and 11.8 nM (active) | – | 841 nM (active) and 187 nM (active) | 596 nM (active) and 296 nM (active) | 10 µM (active) | 1.41 µM (active) | 1.12 µM (active) | 1.78 µM (active) | 2 µM (active) | –
27 | CCn1cc(C(=O)O)c(=O)c2cc(F)c(N3CCN(C)CC3)cc21 | inactive | inactive [at 17.4 µM] | inactive | inactive | inactive | inactive | inactive | inactive | inactive | inactive
28 | Cc1noc(NS(=O)(=O)c2ccc(N)cc2)c1C | inactive | – | inactive | inactive | inactive | – | inactive | inactive | inactive | inactive
29 | C[C@@H]1C[C@H]2[C@@H]3CCC4=CC(=O)C=C[C@]4(C)[C@@]3(Cl)[C@@H](O)C[C@]2(C)[C@@]1(OC(=O)c1ccco1)C(=O)CCl | 29.9 µM (active) and 18.7 µM (active) | – | 20.9 µM (active) | 16.6 µM (active) | inactive | inactive | inactive | – | inactive | –
30 | CN(C)CCc1c[nH]c2ccc(CS(=O)(=O)N3CCCC3)cc12 | inactive | – | inactive | inactive | inactive | inactive | inactive | inactive | inactive | inactive
31 | CCOC(=O)[C@H](CCc1ccccc1)N[C@H]1CS[C@H](c2cccs2)CN(CC(=O)O)C1=O | inactive and 1.05 µM (active) | – | inactive | inactive and 469 nM (active) | inactive | inactive | inactive | inactive | inactive | inactive
32 | NC1(c2ccc(-c3nc4ccn5c(=O)[nH]nc5c4cc3-c3ccccc3)cc2)CCC1 | 13.3 µM (active) | – | 13.2 µM (active) | 16.6 µM (active) and 26.6 µM (active) | inactive | inactive | – | inactive | inactive | 3.55 µM (active)
33 | CCN[C@H]1C[C@H](C)S(=O)(=O)c2sc(S(N)(=O)=O)cc21 | inactive | – | inactive | inactive | inactive | – | inactive | inactive | inactive | inactive
34 | S=P(N1CC1)(N1CC1)N1CC1 | inactive | – | inactive | inactive | inactive | inactive | – | inactive | inactive | inactive
35 | Clc1ccccc1CN1CCc2sccc2C1 | inactive | – | inactive | inactive | inactive | – | inactive | inactive | inactive | inactive
36 | O=c1oc2c(O)c(O)cc3c(=O)oc4c(O)c(O)cc1c4c23 | inactive | – | inactive | inactive | inactive | inactive | inactive | inactive | inactive | inactive
37 | Cc1cccc(N(C)C(=S)Oc2ccc3ccccc3c2)c1 | inactive | – | inactive | inactive | inactive | inactive | inactive | inactive | inactive | inactive
38 | COc1ncnc(NS(=O)(=O)c2ccc(N)cc2)c1OC | inactive | – | inactive | inactive | inactive | inactive | inactive | inactive | inactive | inactive
39 | CC(=O)CC(c1ccccc1)c1c(O)c2ccccc2oc1=O (stereo not given) | inactive | – | inactive | inactive | inactive | inactive | inactive | inactive | inactive | inactive
40 | CCC(=O)O[C@]1(C(=O)SCF)[C@H](C)C[C@H]2[C@@H]3C[C@H](F)C4=CC(=O)C=C[C@]4(C)[C@@]3(F)[C@@H](O)C[C@@]21C | inactive | – | inactive | inactive | inactive | – | inactive | inactive | inactive | inactive
41 | COc1cccc(N(C)C(=S)Oc2ccc3c(c2)CCCC3)n1 | inactive | – | inactive | inactive | inactive | inactive | inactive | inactive | inactive | inactive
42 | CC(C)C1CCC(C(=O)N[C@H](Cc2ccccc2)C(=O)O)CC1 (stereo not given in full) | inactive | – | inactive | inactive | inactive | inactive | inactive | inactive | inactive | inactive
43 | CO[C@@H]1[C@@H](OC(N)=O)[C@@H](O)[C@H](Oc2ccc3c(O)c(NC(=O)c4ccc(O)c(CC=C(C)C)c4)c(=O)oc3c2C)OC1(C)C | inactive | – | inactive | inactive | inactive | inactive | inactive | – | inactive | inactive
44 | O=C(N[C@H](CO)[C@H](O)c1ccc([N+](=O)[O-])cc1)C(Cl)Cl | inactive | – | inactive | inactive | inactive | – | inactive | inactive | inactive | inactive
45 | CCC(C)(C)c1ccc(CC(C)CN2C[C@@H](C)O[C@@H](C)C2)cc1 (stereo not given in full) | inactive | – | inactive | inactive | inactive | inactive | inactive | inactive | inactive | inactive
46 | CCOCC(O)COc1ccc(NC(=O)CC[S+](C)C)cc1 (stereo not given) | inactive | – | inactive | inactive | inactive | inactive | inactive | inactive | inactive | inactive
47 | CN1CCN(c2c(F)cc3c(=O)c(C(=O)O)cn4c3c2OCN4C)CC1 | inactive | – | inactive | inactive | inactive | inactive | inactive | inactive | inactive | inactive
48 | NC(=O)c1cccnc1 | inactive | – | inactive | inactive | inactive | – | inactive | inactive | inactive | inactive
49 | COc1cnc(NS(=O)(=O)c2ccc(N)cc2)nc1 | inactive | – | inactive | inactive and 13.2 µM (active) | inactive | inactive | inactive | inactive | inactive | inactive
